In PubChem BioAssay AID1159580 (chemical genetic matrix, 2015):
Hit rate of the full screen: of about 5,500 compounds, about 2,000 (36%) were called active. About 18% were inconclusive and are not listed. Cut-off read from the data, not from the text of the source: active = normalized growth mostly below about 0.91 (no sharp cut-off); inconclusive = no clear call, values can overlap the other calls; inactive = mostly above about 0.92. The list shows a part of the results.

Test: chemical genetic growth profiling, strain panel (AID 1159580);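 note: tested at 20 µM; growth read once vehicle control cultures reached saturation at 30 °C; 1 = growth at the plate median or of vehicle wells; lower values mean less growth of the strain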
Details: S. cerevisiae deletion strains, growth OD

Measured: normalized growth

COc1ccc(C2CC(c3ccc(C)cc3C)=NN2C(C)=O)cc1 (stereo unspecified)
inactive: locus YAR019C, strain CDC15, active compounds read low 0.997 | locus YBL105C, strain PKC1, active compounds read low 0.993 | locus YBR135W, strain CKS1, active compounds read low 0.984 | locus YBR136W, strain MEC1, active compounds read low 0.981 | locus YBR160W, strain CDC28, active compounds read low 0.995 | locus YDL017W, strain CDC7, active compounds read low 0.992 | locus YDL028C, strain MPS1, active compounds read low 0.984 | locus YDL101C, strain DUN1, active compounds read low 0.987 | locus YDL108W, strain KIN28, active compounds read low 0.977 | locus YDL132W, strain cdc53, active compounds read low 0.994 | locus YDL214C, strain PRR2, active compounds read low 0.872 | locus YDR052C, strain DBF4, active compounds read low 0.999 | locus YDR054C, strain cdc34, active compounds read low 0.983 | locus YDR226W, strain ADK1, active compounds read low 0.985 | locus YDR477W, strain SNF1, active compounds read low 0.919 | locus YER123W, strain YCK3, active compounds read low 0.85 | locus YER133W, strain GLC7, active compounds read low 0.911 | locus YFL009W, strain cdc4, active compounds read low 0.984 | locus YFL029C, strain CAK1, active compounds read low 0.994 | locus YFR003C, strain YPI1, active compounds read low 0.988 | locus YFR019W, strain FAB1, active compounds read low 0.937 | locus YFR028C, strain CDC14, active compounds read low 0.981 | locus YGR040W, strain KSS1, active compounds read low 0.89 | locus YGR052W, strain FMP48, active compounds read low 0.971 | locus YGR092W, strain DBF2, active compounds read low 0.909 | locus YHR030C, strain SLT2, active compounds read low 1.04 | locus YHR079C, strain IRE1, active compounds read low 0.971 | locus YHR082C, strain KSP1, active compounds read low 0.984 | locus YHR205W, strain SCH9, active compounds read low 0.931 | locus YIL147C, strain SLN1, active compounds read low 0.978 | locus YJL095W, strain BCK1, active compounds read low 0.967 | locus YJL128C, strain PBS2, active compounds read low 0.907 | locus YJL157C, strain FAR1, active compounds read low 0.889 | locus YJR016C, strain ILV3, active compounds read low 0.994 | locus YJR066W, strain TOR1 (second series), active compounds read low 0.881 | locus YJR066W, strain TOR1, active compounds read low 0.978 | locus YKL048C, strain ELM1, active compounds read low 0.955 | locus YKL067W, strain YNK1, active compounds read low 0.908 | locus YKL101W, strain HSL1, active compounds read low 0.905 | locus YKL193C, strain SDS22, active compounds read low 0.989 | locus YKL203C, strain TOR2, active compounds read low 0.981 | locus YLR113W, strain HOG1, active compounds read low 0.868 | locus YLR133W, strain CKI1, active compounds read low 0.93 | locus YLR403W, strain SFP1, active compounds read low 0.916 | locus YML070W, strain DAK1, active compounds read low 0.888 | locus YMR001C, strain CDC5, active compounds read low 0.998 | locus YMR205C, strain PFK2 (second series), active compounds read low 0.913 | locus YMR277W, strain FCP1, active compounds read low 0.986 | locus YNL006W, strain LST8, active compounds read low 0.998 | locus YNL020C, strain ARK1, active compounds read low 0.914 | locus YNL161W, strain CBK1, active compounds read low 0.997 | locus YNL183C, strain NPR1, active compounds read low 0.995 | locus YNL207W, strain RIO2, active compounds read low 0.991 | locus YNL222W, strain SSU72, active compounds read low 0.991 | locus YNL307C, strain MCK1 (second series), active compounds read low 0.931 | locus YOL078W, strain AVO1, active compounds read low 0.994 | locus YOL136C, strain PFK27, active compounds read low 0.887 | locus YOR061W, strain CKA2, active compounds read low 0.881 | locus YOR119C, strain RIO1, active compounds read low 0.979 | locus YOR231W, strain MKK1, active compounds read low 0.927 | locus YOR329C, strain SCD5, active compounds read low 0.997 | locus YPL031C, strain PHO85, active compounds read low 0.917 | locus YPL153C, strain RAD53, active compounds read low 0.905 | locus YPL204W, strain HRR25, active compounds read low 0.922 | locus YPL209C, strain IPL1, active compounds read low 0.998 | locus YPL256C, strain CLN2, active compounds read low 0.975 | locus YPR025C, strain CCL1, active compounds read low 0.992 | locus YPR106W, strain ISR1, active compounds read low 0.979 | locus YPR111W, strain DBF20, active compounds read low 0.977 | strain NNK1, active compounds read low 0.97 | strain TSCII, active compounds read low 0.995
